From PubChem
Shown are actives, neighbours in structure and some others; about 19% of the full set was active somewhere.
CHX counter = counter-screen hit for Shiga toxin inhibitors, cycloheximide. max response, %. actives 12% (n = 300,000). cell reporter, cycloheximide protein synthesis inhibition counterscreen. AID 2314; in the data active means max response mostly above about 13%, no sharp cut-off; inactive means mostly below about 14%; further: read at 38.3 µM for the half of the compounds with a filed dose; 0% is about no effect
Shiga toxin inh = blocks Shiga toxin action in Vero cells. Vero cells, Shiga toxin protein synthesis inhibition reporter. inhibition, % at 38.7 µM. actives 9.2% (n = 290,000); in the data active means inhibition mostly above about 28%, no sharp cut-off; inactive means mostly below about 43%; further: 0% is about no effect
Pf growth 96h = P. falciparum growth inhibition at 96 hours; Potency, µM (top dose mostly 28.7 µM), inactives show at the highest dose activity change, negative = inhibition, most hits filed as inhibitors; P. falciparum luciferase reporter growth, 96 h; AID 504834; actives 6.9% (n = 320,000); further: potency means the concentration at half of the fitted maximal effect; on the % scale 0 is the no-effect control and ±100 the full control effect
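Readout is luminescence from an integrated firefly luciferase in P. falciparum. Red cells, 2% hematocrit and 0.05% parasitemia final, were cultured with compound through two parasite generations (96 hours) at 37 C, 5% CO2.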
Marburg entry inh = inhibitors of Marburg virus binding or cell entry. Potency, µM (doses to about 37.8 µM), without a hit: top-dose activity change, negative = inhibition, hits mostly inhibitors. Marburg virus pseudotyped entry inhibition, cell reporter. actives 1.8% (n = 300,000); calls by dose curve; tested in HEK293 cells; further: potency means the concentration at half of the fitted maximal effect; on the % scale 0 is the no-effect control and ±100 the full control effect
Pf growth 48h = P. falciparum growth inhibition at 48 hours (one generation); P. falciparum luciferase growth in erythrocytes, 48 h; Potency, µM (series often up to 28.7 µM), for the others: at the top dose activity change, negative = inhibition, actives largely listed as inhibitors; actives 5.9% (n = 310,000); AID 504832; further: potency means the concentration at half of the fitted maximal effect; on the % scale 0 is the no-effect control and ±100 the full control effect
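Growth was read as firefly luciferase luminescence after a 48 h, 37 C, 5% CO2 exposure of compounds to reporter-bearing P. falciparum cultures (0.1% parasitemia, 2% hematocrit final) in Albumax-supplemented RPMI 1640.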
LASV entry inh = blocks Lassa virus binding to or entry into cells; Lassa virus pseudotype entry inhibition, cell reporter; Potency, µM (highest dose often 37.9 µM), for inactives: top-dose activity change, negative = inhibition, hits mostly inhibitors; AID 540256; actives 1.2% (n = 300,000); calls by dose curve; tested in HEK293 cells; further: potency means the concentration at half of the fitted maximal effect; on the % scale 0 is the no-effect control and ±100 the full control effect; nearly all actives have a fitted effect of over 50% in size
Active calls of the source: *; ? = inconclusive; . = not tested or not shown; [ ] = another dose, or the depositor's remark. Unless noted, the call rests on the fitted dose curve; in most records, active means well fitted inhibition curve with a large enough effect; inconclusive means small, poorly fitted or top-dose-only effect, or another doubt; inactive means no such curve, though single readings can be large or run the other way.

SMILES	CHX counter	Shiga toxin inh	Pf growth 96h	Marburg entry inh	Pf growth 48h	LASV entry inh
COc1ccc(OC)c(S(=O)(=O)N2CCC3(CC2)OCCN3S(=O)(=O)c2ccccc2)c1	.	.	?	23%	?	-11%
COC(C[C@@H]1O[C@H]1[C@@H](O)COCc1ccccc1)OC	-3	-9	-6%	.	0%	.
CCOC(=O)c1[nH]c(C)c(/C(O)=C2\C(=O)C(=O)N(CCN(C)C)C2c2cccc(OC)c2OC)c1C (stereo not given)	6	-13	-9%[5.75 µM]	3%	14%	-15%
CSc1nc(C)cc(OCC(=O)N/N=C/c2ccccc2O)n1	-2	-9	?	2.8µM*	-27%	?
CC(=O)NCC(=O)NC(Cc1ccccc1)C(N)=O (stereo not given)	1	25	?	-10%	16%	-5%
CCOC(=O)Nc1ccc2c(COC(=O)c3ccccc3O)cc(=O)oc2c1	27*	76*	-17%	-10%[46.1 µM]	4%	-4%[46.1 µM]
CN1CCC(=O)N([C@H](CC#N)c2ccccc2)CC1	-2	4	0%	.	-2%	.
CCOc1ccc(OCC)c(NC(=O)CN2CCN(c3ccc(C)cc3C)CC2)c1	-3	-6	-8%	4%[46.1 µM]	8.3µM*	?
CCc1nnc(NS(=O)(=O)c2ccc(NC(=O)c3ccc(C#N)cc3)cc2)s1	-1	3	10µM*	-22%[46.1 µM]	?	19%[46.1 µM]
CN(C)C(=O)CN1CCN(Cc2nc(CC3CC3)no2)CC1	-2	6	19%	8%[46.1 µM]	7%	29%
Cc1cccc(OC(C)C(=O)Nc2nonc2-c2ccc(Br)cc2)c1C (stereo not given)	.	.	.	?	.	-25%[46.1 µM]
COc1cccc(NC(=O)CNC(=O)c2cccs2)c1	26*	61*	.	-3%	58%	-1%
Cc1cc(O)c(C(C)C)cc1NC(=O)Nc1cccc2ccccc12	-2	18	?	?	10µM*	?
Oc1c(C(c2ccccc2)N2CCN(Cc3ccccc3)CC2)sc2ncnn12 (stereo not given)	-6	-21	?	.	.	.
COC(=O)c1c(NC(NC(=O)c2ccccc2)(C(F)(F)F)C(F)(F)F)sc2c1CCN(C)C2	-3	-4	2.3µM*	12%	8.3µM*	-13%
CCC(C)c1ccc(OCC(=O)Nc2ccc(Cl)cn2)cc1 (stereo not given)	35*	22	-10%	?	.	0%
O=C(NC1=NCCS1)c1ccc(Cl)cc1	58*	93*	?	.	208%	.
Cc1ccccc1NC(=O)c1sc(NC(=O)C2CC2)nc1C	11*	21	-25%	-17%	?	-24%
Cc1ccc(C2CC(c3cccc(Br)c3)Nc3nnnn32)cc1 (stereo not given)	-4	-14	32%	-9%	-4%	-18%
O=C(NCC(=O)N1CCC(Cc2ccccc2)CC1)c1ccc(Cl)cc1	1	7	13µM*	-2%	0%	?
Cc1nc(SCc2ccccc2)c([N+](=O)[O-])[nH]1	-1	21	16%	?	?	0%
COc1ccccc1NC(=O)COC(=O)c1cc(C)n(C2CC2)c1C	.	.	.	-1%[46.1 µM]	.	0%[46.1 µM]
COc1ccc(-c2csc(NC(=O)C(CC(=O)O)N3CCOCC3)n2)cc1 (stereo not given)	-1	-13	12µM*	17%[46.1 µM]	1.3µM*	-7%[46.1 µM]
Cc1ccc2nc(SCC(=O)Nc3ccccc3F)nc(=O)n2c1	.	.	22%	4%	-17%	-16%
COc1ccc(CNC(=O)c2ccc(NC(=O)C3=CSCCO3)cc2)cc1	28*	71*	?	.	20%	.
Nc1ccc2nc3c(c(Cl)c2c1)CCCC3	29*	28	12%	?	23%	-28%
COc1cc(/C=N/NC(=O)c2ccc(NC(=O)C3CC3)cc2)ccc1OC(C)=O	-2	-3	?	2%	-10%	-26%
Cc1ccc(OCC(=O)N(Cc2ccco2)Cc2ccco2)cc1	.	.	.	?	.	0%[46.1 µM]
CCOC(=O)N1CCN(C(=O)CSc2nc3c(c(=O)n2-c2ccccc2OC)SCC3)CC1	-3	28	1.3µM*	?	?	-8%
